Results reported in PubChem BioAssay (NCI).
Where “and” joins values, the source holds several entries; their conditions need not be identical. Equal values may be shown once. About 79,000 compounds went through this panel and 15% of them were active in at least one assay; those are over-represented in the sample as a whole. Cut-off read from the data, not from the text of the source: active = growth inhibition above about 70%; inactive = the rest.

What was measured:
[1] = NCI Yeast Anticancer Drug Screen. Data for the rad50 strain (AID 155);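 note: 0% = growth of vehicle-only cultures of the same strain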; settings: S. cerevisiae rad50 strain growth inhibition, active compounds read high; at 50.0 µM unless noted
Outline: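 Genetically altered yeast (DNA repair pathway); compound treatment; growth inhibition vs vehicle ctrl.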

[2] = NCI Yeast Anticancer Drug Screen. Data for the mec2-1 strain (AID 157); settings: S. cerevisiae mec2-1 strain, active compounds read high; at 50.0 µM unless noted
Outline: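 Cells of the genetically defined mec2-1 yeast strain are incubated with test compound. Inhibition of growth is calculated against vehicle-treated controls.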

[3] = NCI Yeast Anticancer Drug Screen. Data for the sgs1 mgt1 strain (AID 161);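 note: 0% = growth of cultures given vehicle only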; settings: S. cerevisiae sgs1 mgt1 strain, active compounds read high; at 50.0 µM unless noted
Outline: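 Mutant yeast exposed to compound; growth scored against vehicle-only wells.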

[4] = NCI Yeast Anticancer Drug Screen. Data for the cln2 rad14 strain (AID 165);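 note: 0% = growth equal to vehicle treated cultures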; settings: S. cerevisiae cln2 rad14 strain, active compounds read high; at 50.0 µM unless noted
Outline: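 The screen exposed genetically defined yeast (cln2 rad14) to test compounds and scored growth inhibition relative to vehicle-treated controls.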

[5] = NCI Yeast Anticancer Drug Screen. Data for the bub3 strain (AID 167); settings: S. cerevisiae bub3 mutant strain, active compounds read high; at 50.0 µM unless noted
Outline: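 Yeast carrying a defined mutation is treated with each compound, and growth is compared with that of vehicle-exposed cells to give inhibition.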

[6] = NCI Yeast Anticancer Drug Screen. Data for the mlh1 rad18 strain (AID 175); settings: S. cerevisiae mlh1 rad18 strain growth inhibition, active compounds read high; at 50.0 µM unless noted
Outline: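 Compound-treated yeast growth, normalised to vehicle controls. Strain bears defined DNA repair mutations.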

Measured: growth inhibition

Cc1ccc(C(=O)O)cc1
inactive: [1] 2.95% | [2] -17% | [3] 0.65% | [4] -15.6% | [5] 8.85% | [6] -2.2%

COc1c(OC2OC(CO)C(O)C(O)C2O)cc2c(c1OC)-c1ccc(OC)c(=O)cc1[C@@H](NC(C)=O)CC2 (stereo partly specified)
inactive: [1] -4.2% | [2] 9.6% | [3] 3.8% | [4] 3.65% | [5] -0.1% | [6] 8.05%

Cc1cc(-c2ccc(N=Nc3ccc4c(S(=O)(=O)O)cc(S(=O)(=O)O)c(N)c4c3O)c(C)c2)ccc1N=Nc1ccc2c(S(=O)(=O)O)cc(S(=O)(=O)O)c(N)c2c1O
inactive: [1] -137% and -0.25% | [2] -40.7% and -71.1% | [3] -56.4% and -33.9% | [4] -147% and -4.9% | [5] -118% and -26.3% | [6] -49.2% and -11.2%

NC(=O)c1ccccc1NC(=O)C(=O)C(C(=O)c1ccc(Cl)c(Cl)c1)C1OC(=O)c2ccccc21 (stereo unspecified)
inactive: [1] 53.2% | [2] 46.9% | [3] 32.9% | [4] 67.5% | [5] 57.9% | [6] 44.6%

CC(=O)Oc1cccc2c1C(=O)c1c(OC(C)=O)cc(C)cc1C2=O
inactive: [1] 10.8% | [2] 5.35% | [3] 1.85% | [4] -0.85% | [5] -41% | [6] -15.6%

CCCCCCCCCCCCCCCCCCCCCCCCCCBr
inactive: [1] 0.85% | [2] 0.8% | [3] 9.7% | [4] -9.95% | [5] 10.4% | [6] 11.7%

C(=Nc1ccc(N=Cc2ccco2)cc1)c1ccco1
inactive: [1] 10.8% | [2] 2.3% | [3] 0.5% | [4] -8.1% | [5] -8.5% | [6] 7.35%

CC(=O)Nc1ccc(S(N)(=O)=O)cc1
inactive: [1] 16.6% and -34.8% | [2] 15.6% and 8.55% | [3] 16.1% and 21.3% | [4] 12% and -4.55% | [5] 1.75% and -3.65% | [6] 13.6% and 37%

CC(C)(Oc1ccc(C(=O)c2ccc(Cl)cc2)cc1Cl)C(=O)N1CCN(c2ccccc2)CC1
inactive: [1] 2% | [2] -46.1% | [3] -0.85% | [4] -55% | [5] -9.2% | [6] -5.9%

CCN(CC)c1ccc(N=Nc2ccc(-c3nc4cccnc4o3)cc2)cc1
inactive: [1] -21.4% | [2] -19.2% | [3] -22.9% | [4] -1.7% | [5] 2.15% | [6] -39.3%

CS(=O)(=O)OC1Cc2ccccc2C1
inactive: [1] 12.6% | [2] -0.3% | [3] -2.35% | [4] -6.1% | [5] -5% | [6] 9.9%

CC12C=CC(=O)C(O)C1CC=CC2 (stereo unspecified)
inactive: [1] 12.6% | [2] 14.3% | [3] 4.3% | [4] 6.05% | [5] 11.4% | [6] 8.95%

CSc1ccc(C2NC(=O)NC2=O)cc1 (stereo unspecified)
inactive: [1] -10.2% | [2] -14.6% | [3] -1.95% | [4] -9% | [5] 4.95% | [6] -10.1%

CC1=C(CCC(=O)O)c2cc3nc(cc4[nH]c(cc5[nH]c(cc1n2)c(C)c5C1CC1C(=O)O)c(C)c4C1CC1C(=O)O)C(C)=C3CCC(=O)O (stereo unspecified)
inactive: [1] 0.35% | [2] 22.4% | [3] 30.3% | [4] -0.6% | [5] 13.2% | [6] 25.1%

CCOC(=O)c1c(C)[nH]c(C=O)c1C
inactive: [1] 5.65% | [2] 9.3% | [3] 0.25% | [4] 16.7% | [5] -0.25% | [6] 4.4%

O=C1OC(c2ccccc2)Cc2ccccc21 (stereo unspecified)
inactive: [1] -20.2% | [2] -10.8% | [3] -22.1% | [4] 4.55% | [5] 3.15% | [6] -9.9%

Cc1cn(C2CC(O)C(CO)O2)c(=O)nc1N1CCSCC1 (stereo unspecified)
inactive: [1] 2.5% | [2] -7.05% | [3] -2.6% | [4] -32.8% | [5] -12% | [6] -8.8%

CCCCCCCCCCCC(=O)CCCCCCCCCCCC(=O)OC
inactive: [1] 2.15% | [2] 15.4% | [3] 17.1% | [4] 14.2% | [5] 45% | [6] -2.35%

O=c1[nH]c(Br)nc2c(N3CCCCC3)c[nH]c12
inactive: [1] 12.7% | [2] -0.45% | [3] -7.2% | [4] 4.35% | [5] -3.05% | [6] 11.6%

C[C@H]1CC[C@@H]2O[C@@]23C(=O)OC2OC(C)(C)[C@@H]([C@H]2O)[C@]13C
inactive: [1] -18.6% | [2] -4.85% | [3] -26% | [4] -0.35% | [5] -5.2% | [6] -10.9%

CCCCCCCC[Si](c1ccccc1)(c1ccccc1)c1ccccc1
inactive: [1] 3.15% | [2] 22% | [3] 3.85% | [4] -9.8% | [5] -2.2% | [6] 10.4%

Oc1ccc(C(Cc2ccccc2)NCc2ccccc2)cc1 (stereo unspecified)
inactive: [1] -8.15% | [2] 14.6% | [3] 15.7% | [4] -12.6% | [5] 5.25% | [6] 17.9%

COc1cccc(/C=C/c2cnc3ccccc3n2)c1OC
inactive: [1] -1.25% | [2] 13.8% | [3] -10.2% | [4] 10.7% | [5] -6.7% | [6] -52.1%

CCCCCCCCCCCCNCCC(=O)O
inactive: [1] 25% | [2] -19% | [3] 42.1% | [4] 14.6% | [5] 50.5% | [6] 36.5%

COc1ccc(-c2cc(=O)c3c(O)c(OC)c(O)cc3o2)cc1O
inactive: [1] 24.8% | [2] 14.9% | [3] 37.5% | [4] 22.9% | [5] 37.5% | [6] 17.1%

COC(=O)c1ccccc1-c1ccccc1C(=O)O
inactive: [1] 1.2% | [2] -3.35% | [3] -5.45% | [4] -13.8% | [5] 8.3% | [6] -1.7%

O=c1[nH]c(=O)c2nc(-c3cccnc3)cnc2[nH]1
inactive: [1] 2.8% | [2] -0.1% | [3] -9.7% | [4] 1.6% | [5] 0.85% | [6] 7.45%

CN=Nc1c(O)[nH]c2ccc(C)cc12
inactive: [1] -5.25% | [2] 0.2% | [3] -8.3% | [4] -43.1% | [5] -8.15% | [6] 2.05%

COC(=O)C1(C)CCCC2(C)c3cc(OC)ccc3C(=O)CC12 (stereo unspecified)
inactive: [1] 24.4% | [2] 12.7% | [3] 28% | [4] 5.95% | [5] 19.6% | [6] 21.7%

CC(C)(C(N)C(=O)O)C(N)C(=O)O (stereo unspecified)
inactive: [1] 16.4% | [2] 4.8% | [3] -17.4% | [4] -11.9% | [5] -3.55% | [6] -8.8%

CCOC(=O)c1cc2c(-c3ccccc3)c(-c3ccccc3)c(-c3ccccc3)c(-c3ccccc3)n2n1
inactive: [1] 10.2% | [2] 15.2% | [3] 0.25% | [4] 31.9% | [5] -1.45% | [6] -0.4%

Cc1ccc(NCC2CC/C(=C\c3ccc(Cl)cc3)C2=O)cc1 (stereo unspecified)
inactive: [1] -43.8% | [2] -22.8% | [3] -33.4% | [4] -50.5% | [5] -10.2% | [6] -32.3%

Cc1ccccc1NC(=O)C(=O)CC(=O)c1sc(-n2nc(-c3ccccc3)cc2-c2ccccc2)nc1C
inactive: [1] 12.3% | [2] -4.3% | [3] 5.45% | [4] 16.4% | [5] 2.05% | [6] -17.8%

O=P1(NC23CC4CC(CC(C4)C2)C3)OC(CCl)=NC1c1ccc(C2N=C(CCl)OP2(=O)NC23CC4CC(CC(C4)C2)C3)cc1 (stereo unspecified)
inactive: [1] -56.6% | [2] -32.7% | [3] -34.3% | [4] -12.8% | [5] -35.1% | [6] -57.2%

CC(C)[Si]1(C(C)C)OCC2OC(n3ccc(=O)[nH]c3=O)C([Se]c3ccccc3)C2O[Si](C(C)C)(C(C)C)O1 (stereo unspecified)
inactive: [1] 0% | [2] -22.1% | [3] -25.5% | [4] -17.2% | [5] -49.9% | [6] -61.9%

COCN(CCc1ccccc1)CCN(C)C
inactive: [1] 1.4% | [2] 5.1% | [3] 35% | [4] 7.2% | [5] 2.05% | [6] 16.5%
